Measured potencies and affinities stand elsewhere.
Assays:
[1] = test system: Klebsiella pneumoniae; settings: Concentration 32 ug.mL-1;; ASSAY_TEST Inhibition of Bacterial Growth; detection method Absorption (OD600); MEDIA CAMHB; plate type 384well; NBS; CORNING #3640; time 18 hr
[2] = test system: Candida albicans; settings: Concentration 32 ug.mL-1; ASSAY_TEST Inhibition of Fungal Growth; detection method Absorption (OD530)
[3] = test system: Cryptococcus neoformans; settings: Concentration 32 ug.mL-1; ASSAY_TEST Inhibition of Fungal Growth; detection method Resazurin; Absorption (OD600-OD570); plate type 384well; NBS; CORNING #3640

SMILES	Inhibition [1]	Inhibition [2]	Inhibition [3]
COc1ccc(NC(=O)Cn2nc3c4cc(-c5ccc(C)c(C)c5)nn4ccn3c2=O)cc1OC	13.24%	0.2%	-30.03%
CCOC(=O)c1ccc(NC(=O)Cn2nc3c(SC4CCCCC4)nccn3c2=O)cc1	11.88%	-1.98%	-30.92%
CCc1nnc2c(SCC(=O)Nc3ccc(C)cc3Br)nc3ccccc3n12	6.8%	1.54%	-14.73%
CCOc1ccc(-n2ccn3c(SCC(=O)Nc4ccc(F)cc4F)nnc3c2=O)cc1	15.47%	3.41%	-5.09%
CSc1cccc(NC(=O)Cn2nc3ccc(-c4ccc(C)c(C)c4)nn3c2=O)c1	-6.08%	28.21%	-10.99%
CCOC(=O)c1ccc(NC(=O)Cn2nc3ccc(SCc4ccc(Cl)cc4)nn3c2=O)cc1	5.68%	34.69%	-19.64%
Cc1ccc(NC(=O)Cn2nc3c(Sc4cccc(F)c4)nccn3c2=O)cc1F	11.17%	0.17%	-11.09%
CCOC(=O)c1ccccc1NC(=O)CSc1nc2ccccc2n2c(C(C)C)nnc12	12.78%	1.73%	-19.92%
Cc1cc(C)cc(NC(=O)Cn2nc3ccc(SCc4ccc(Cl)cc4)nn3c2=O)c1	-2.52%	46.75%	-25.54%
COc1cc(NC(=O)Cn2nc3c(N4CCCC4)nccn3c2=O)cc(OC)c1	0.81%	-1.46%	-4.76%
O=C(Cn1nc2c3cc(-c4ccc(Cl)cc4)nn3ccn2c1=O)NCc1ccccc1	15.63%	3.19%	-21.92%
Cc1ccc(-c2cc3c4nn(CC(=O)NC5CCCC5)c(=O)n4ccn3n2)cc1C	3.15%	6.8%	-13.73%
COc1cccc(CNC(=O)CSc2nnc3c(=O)n(-c4cccc(OC)c4)ccn23)c1	10.15%	1.25%	-6.98%
CC1CCN(C(=O)Cn2nc3n(Cc4cccs4)c(=O)c4sccc4n3c2=O)CC1	0.67%	6.15%	-10.95%
CCc1ccc(N(Cc2cccc(OC)c2)S(=O)(=O)c2cccn3cnnc23)cc1	14.16%	4.11%	-10.89%
CCc1nnc2c(S(=O)(=O)N(Cc3ccc(F)cc3)c3ccc(Cl)cc3)cccn12	7.23%	3.47%	-6.36%
COc1cccc(-n2ccn3c(SCC(=O)Nc4cc(F)ccc4F)nnc3c2=O)c1	6.91%	7.1%	-8.94%
CCOC(=O)c1ccccc1NC(=O)Cn1c(=O)c2nnc(C(C)C)n2c2ccccc21	12%	1.04%	-21.33%
CCc1ccccc1NC(=O)CSc1nnc2ccc(C(=O)Nc3cccc(F)c3)cn12	6.52%	8.2%	-4.61%
O=C(CSc1nnc2c(=O)n(-c3ccccc3)ccn12)Nc1cc(F)ccc1F	-0.92%	1.57%	-15%
COc1ccccc1-n1ccn2c(SCc3cccc(Cl)c3)nnc2c1=O	1.3%	1.65%	-7.59%
Cc1cccc(N(Cc2cccc(F)c2)S(=O)(=O)c2cccn3c(C)nnc23)c1	14.45%	2.26%	-8.56%
Cc1ccc(C)c(CSc2nnc3c(=O)n(-c4ccc(Br)cc4)ccn23)c1	7.74%	3.39%	-4.05%
COc1ccc(-c2cc3c4nn(CC(=O)Nc5cccc(OC)c5)c(=O)n4ccn3n2)cc1	10.26%	17.22%	-23.01%
Cc1ccc(CSc2nnc3c(=O)n(-c4ccc(Br)cc4)ccn23)cc1	11.07%	8.75%	-7.86%
Cc1cc(C)c(NC(=O)Cn2nc3c(N4CCCC(C)C4)nccn3c2=O)c(C)c1 (centres undefined)	-3.43%	-1.23%	-2.74%
COc1ccc(NC(=O)Cn2nc3c(Oc4ccccc4)nccn3c2=O)cc1	8.21%	3.81%	-6.99%
O=C(CSc1nnc2ccc(C(=O)Nc3cccc(F)c3)cn12)Nc1ccc(F)c(F)c1	2.94%	5.97%	-3.04%
